In all, about 1,200 compounds went through this assay and about 20 (2%) were called active. Roughly 23% stayed inconclusive and do not appear here. Calls follow the shape of the dose curve; as a rule, active = well fitted inhibition curve with a large enough effect; inconclusive = small, poorly fitted or top-dose-only effect; inactive = no such curve, though single readings can be large or run the other way. Many of the other results were omitted from the sample, so actives are more common in it than they were.
biological target: Transcriptional regulator ERG (Homo sapiens) (UniProt P11308); experiment: qHTS for Small Molecule Inhibitors of the ERG Ets/DNA interaction: HTRF assay against cherry picks; conditions: His-ERG Ets domain with biotin-DNA; series mostly up to 154 µM; activity change, negative = inhibition: at the top concentration
From the text: The Ets family of proteins is a family of ~30 conserved transcription factors defined by the presence of an ~85 amino acid domain referred to as the Ets domain, which mediates sequence-specific DNA binding to a core DNA element GGAA/T.The Ets family member ERG has been linked to several neoplasms. […] More extensive studies of the effects of over-expression of ERG in prostate cells have recently been carried out and have shown that over-expression of ERG results in increased invasion. […] We will carry out a high throughout screen to identify inhibitors of the interaction between ERG and DNA using a fluorescence polarization (FP) assay with a His-tagged ERG Ets domain and fluorescently-labeled DNA probes to develop small molecule inhibitors of this interaction as probes to test this hypothesis and lay the groundwork for the development of targeted therapies against ERG. This is the counterscreen against the cherry picks. NIH Molecular Libraries Probe Production Network [MLPCN] NIH Chemical Genomics Center [NCGC] Grant: NS066464 PI Name: John Bushweller, University of Virgina
2 ul of protein solution (200 nM ERG domain in 300mM KCl, 50mM Tris-HCl, 1mM EDTA, 1mM DTT, pH 7.5); 20 nl Control plate and compound library plate; 2 ul of 200 nM biotin-DNA; incubate for 10 min at RT; 1 ul of anti-His antibody conjugated to the long-life fluorescent cryptate donner […] (5ng/ul) and streptavidin conjugated to the acceptor compound […] (0.2 ng/ul) mix; incubate 10 min and measure FRET (Excitation = 320 nm, Emission = 615, 665 nm).
Potency is read from the fitted curve at half-maximal effect.

Chain of Transcriptional regulator ERG (Homo sapiens) (P11308 whole entry, looked up, the tested form may be a part): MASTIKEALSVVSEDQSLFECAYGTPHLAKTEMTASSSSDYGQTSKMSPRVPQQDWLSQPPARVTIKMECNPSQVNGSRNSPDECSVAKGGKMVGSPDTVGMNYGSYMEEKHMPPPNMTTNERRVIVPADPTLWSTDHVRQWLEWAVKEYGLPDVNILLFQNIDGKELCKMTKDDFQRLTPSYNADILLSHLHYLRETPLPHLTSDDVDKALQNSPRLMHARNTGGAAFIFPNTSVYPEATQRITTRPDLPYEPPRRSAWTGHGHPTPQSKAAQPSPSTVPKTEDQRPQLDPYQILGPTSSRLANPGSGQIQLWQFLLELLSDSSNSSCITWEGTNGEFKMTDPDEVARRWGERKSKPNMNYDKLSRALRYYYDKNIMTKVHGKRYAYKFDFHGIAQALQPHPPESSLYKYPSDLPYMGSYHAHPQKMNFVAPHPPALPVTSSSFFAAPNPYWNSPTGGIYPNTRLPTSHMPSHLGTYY

Potency, active:
COc1ccc(OC)c2c1C(=O)c1ccccc1C2=O 35.5 µM
O=C(OCC(=O)c1c[nH]c2ccccc12)c1ccc([N+](=O)[O-])s1 35.5 µM
CN(CCO)C1=NS(=O)(=O)c2cc([N+](=O)[O-])ccc21 28.2 µM
O=C1c2ccc3c4c(ccc(c24)C(=O)N1CCCCO)C(=O)N(CCCCO)C3=O 20 µM
O=C(Nc1ccccc1)Nc1ncc([N+](=O)[O-])s1 39.8 µM
O=C1C(SCCO)=C(SCCO)C(=O)c2ccccc21 50.1 µM
CCCCn1c(=O)[nH]c2nc3cc(N)ccc3nc2c1=O 50.1 µM
COc1cc(NCCCC(C)N)c2ncccc2c1 (stereo not drawn) 44.7 µM

Activity change, negative = inhibition, inactive:
C[C@H](NC(=O)[C@@H]1Cc2ccccc2CN1C(=O)OC(C)(C)C)C(=O)NC1CCCCC1 -5.84%
O=S(=O)(c1ccccc1)c1cnc(-c2cccnc2)nc1-c1ccccc1 -15.6%
O=C(Nc1ccccc1Br)c1ccccc1-c1ccccc1 -19%
CCOc1ccc(NS(=O)(=O)c2ccc(NC(C)=O)c(OC)c2)cc1 -24.9%
Cc1ccc2oc(-c3ccc(NC(=O)CC(C)C)cc3)nc2c1 -28%
N#Cc1c(SCc2c(Cl)cccc2Cl)nc(N)[nH]c1=S -36.5%
NC(=O)c1ccccc1NCC(=O)c1ccc(F)cc1 -21.6%
Cc1cccc(C(=O)N[C@H](C(=O)Nc2ccc(C)c(S(=O)(=O)N(C)C)c2)C(C)C)c1 -14.5%
COc1ccccc1NS(=O)(=O)c1ccc(C)c(NC(=O)c2c(C)noc2C)c1 -24.5%
Cc1cc(N)ccc1-n1c(C)ccc1C -13.7%
Cc1cc(NC(=O)CCC(=O)N(CC(=O)NC2CCCC2)c2ccc(C)c(F)c2)no1 6.26%
O=C(NCCCc1ccccc1)C(=O)NCC1OCCN1S(=O)(=O)c1ccccc1 (stereo not drawn) -28.9%
Cn1nc(C(F)(F)F)c(C#N)c1N1CCN(c2ccccn2)CC1 -25.8%
Cc1ccc(C(=O)N2CCCCC2C(=O)O)cc1S(=O)(=O)N1CCCCC1 (stereo not drawn) -26.3%
COc1ccc(S(=O)(=O)N2CCCC(C(F)(F)F)C2)cc1 (stereo not drawn) -24%
COC(=O)Cc1ccc(NC(=S)NC(C)(C)C)cc1 -5.89%
Cc1cccc(/C=N/NC(=O)NC23CC4CC(CC(C4)C2)C3)n1 -19.3%
COC(=O)Nc1ccc(S(=O)(=O)NNC(=O)c2c(O)c3ccccc3n(C)c2=O)cc1 -6.74%
CCn1ccc2c(OCC(=O)Nc3ccc(C(C)=O)cc3)cccc2c1=O -14.2%
CS(=O)(=O)N(CC(=O)Nc1ccccc1)c1cccc(Cl)c1Cl 1.01%
CCCC(NC(=O)C(C)Sc1nnnn1C1CC1)c1ccccc1 (stereo not drawn) -15.9%
O=C(O)CC(c1cccc2ccccc12)N1Cc2ccccc2C1=O (stereo not drawn) -11.1%
Cc1cc(C)nc(N2CCCC(C(=O)Nc3ccc(F)cc3)C2)n1 (stereo not drawn) 0.212%
CNC(=S)N/N=C/c1c(C)nn(-c2ccccc2)c1Cl -37.2%
O=C(NCCCc1ccccc1)C(=O)NCC1OCCN1S(=O)(=O)c1cc(F)ccc1F (stereo not drawn) -21.2%
Cc1ccc2c(c1)N(CC(=O)NC1CCCc3ccccc31)C(=O)CO2 (stereo not drawn) 4.19%
CC(=O)Nc1ccc(S(=O)(=O)N2CCCC(C(=O)N3CCN(c4ccccc4)CC3)C2)cc1 (stereo not drawn) -22.1%
O=C(Nc1cc(-c2nc3cc(Cl)ccc3o2)ccc1Cl)c1cccs1 111%
Cc1ccc(NC(=O)CSc2nc3ccccc3c3nc(CCn4c(C)nc5ccccc54)nn23)cc1F -14.4%
COc1cc(NC(=O)COC(=O)CNC(=O)C2CCCCC2)cc(OC)c1 -17.5%
COc1ccc(C(c2c(C)n(C)n(-c3ccccc3)c2=O)c2c(C)n(C)n(-c3ccccc3)c2=O)c(OC)c1OC -25.1%
CCc1ccc(NC(=O)/C(C#N)=C/c2cc3ccc(C)cc3nc2N2CCOCC2)cc1 73.4%
CCOC(=O)C1CN(S(=O)(=O)c2cc(OC)ccc2OC)C1 -25.9%
Cc1ccccc1-n1c(=O)n(CCc2ccccc2)c(=O)c2[nH]cnc21 -2.33%
COc1ccc(-c2n(CC(=O)OC3CC(C)CCC3C(C)C)c3ccccc3[n+]2C)cc1 (stereo not drawn) -5.73%
Cc1ccc(NS(=O)(=O)c2ccc(NC(=O)c3ccccc3C(=O)O)cc2)cc1C -25.4%
COC(=O)c1ccccc1SC(CC(=O)c1ccccc1)c1ccc(F)cc1 (stereo not drawn) -9.34%
CN(C)C=NC(=O)c1cc(C(=O)c2ccc(Cl)cc2)c[nH]1 -14.1%
COC(=O)C(C)Sc1ccc2nnc(CCNS(=O)(=O)c3ccc(C)cc3)n2n1 (stereo not drawn) -21.9%
CC(C)CCN1CCN(C2CCN(c3ccc4c(c3)OCO4)CC2)CC1CCO (stereo not drawn) -10.5%
COC(=O)[C@H](Cc1ccccc1)NC(=O)C1(OC(C)=O)CC(OC(C)=O)C(OC(C)=O)C(OC(C)=O)C1 (stereo partly drawn) -7.96%
CC(=O)Nc1cccc(NC(=O)c2ccccc2OCc2c(C)noc2C)c1 -3.18%
COC(=O)c1ccccc1NC(=O)c1cc(C2CC2)on1 -14.3%
COc1ccc(C(=O)c2cccc(C(=O)c3ccc(OC)c(C)c3)c2)cc1C -25.7%
O=c1[nH]c2cc(F)ccc2c2ccc(F)cc12 -28.4%
CC(Oc1ccc(C(=O)c2ccc(F)cc2)cc1)C(=O)N1CCOCC1 (stereo not drawn) -25.3%
CCn1nc(C)c(CNC(=O)c2cc(COc3ccccc3SC)on2)c1C -14.4%
CC1(C)C2CCC1(C)C(NCC(O)COc1ccc(C#N)cc1)C2 (stereo not drawn) -2.02%
CCOc1cc(NC(=S)NCC(C)C)c(OCC)cc1NC(=O)c1ccco1 -29%
CNCCCOc1cc(C)cc(C)c1C -21.6%

From PubChem BioAssay AID651804 (National Center for Advancing Translational Sciences (NCATS), 2012)
